TROY signal inh: inhibitors of TROY-dependent NF-kB signaling; Q293 LMP1-TROYcd NF-kB luciferase reporter, 4 h; inhibition, % at 10 µM; 0.98% of 360,000 active; AID 1347056;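 active = compounds whose plate-normalised and pattern-corrected inhibition of the luciferase reporter signal at the single screening dose is 50% or more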
CF NFkB inh: cystic fibrosis NF-kB activation inhibition | KKLEB NF-kB-GFP reporter, PAF-induced, GFP fluorescence overnight | inhibition, % at 5 µM | 0.86% of 360,000 active | AID 588850;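 active = at least 50% inhibition at 5 µM, scaled per plate between neutral and stimulator controls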;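 note: PAF is a Pseudomonas aeruginosa culture filtrate used as stimulus; plate controls were PAF-stimulated DMSO wells for no effect and unstimulated DMSO wells for full effect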
KKLEB tox: counter-screen for CF NF-kB inhibitors: cytotoxicity; KKLEB CF airway cells viability, ATPlite luminescence, overnight; active compounds read low; cells stimulated with P. aeruginosa culture filtrate; activity change (cytotoxicity), % at 5 µM; 0.36% of 360,000 active;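 active = corrected activity change at or below -50% at 5 µM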
HIF-2a inh: blocks HIF-2a reporter activity; 786-0 RCC cells HIF-2a reporter, luciferase luminescence, overnight; inhibition, % at 18.8 µM; 0.72% of 360,000 active;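 active = inhibition of the luminescence signal of 40% or more relative to plate controls, in a single-dose primary screen at 18.75 µM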
Peg3 prom inh: reduces Peg3 promoter-driven luciferase expression in HeLa. HeLa PEG-Prom luciferase reporter, luminescence, overnight. inhibition, % at 20 µM. 1.7% of 360,000 active;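 active = inhibition of at least 50% at 20 µM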
TWEAK Fn14 block: inhibitors of TWEAK-Fn14 interaction signaling; 2% of 360,000 active; inhibition, % at 10 µM; TWEAK-stimulated Fn14 reporter cells, luciferase luminescence, 8 h; in the data active = inhibition above about 50%
CF NFkB conf: CF NF-kB inhibition confirmation, single concentration. shares compounds with CF NFkB inh. KKLEB CF airway cells, PAF-induced NF-kB-GFP fluorescence, overnight. inhibition, % at 5 µM. 64% of 1,300 active. AID 602472; in the data active = inhibition above about 40%;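 note: stimulus PAF is a Pseudomonas aeruginosa filtrate and not platelet activating factor; plate controls were DMSO wells with stimulus for no effect and unstimulated DMSO wells for full effect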
Mdm2-MdmX confirm: confirmation of inhibitors of human Mdm2/MdmX interaction, set 2. 99% of 740 active. SaOS-2 split-luciferase Mdm2/MdmX complementation, luminescence. inhibition, % at 8 µM. shares compounds with HIF-2a inh. AID 504601;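 active = mean inhibition of the luminescence signal across two replicates at or above 26 percent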
Target sequence (O15151 whole entry, looked up): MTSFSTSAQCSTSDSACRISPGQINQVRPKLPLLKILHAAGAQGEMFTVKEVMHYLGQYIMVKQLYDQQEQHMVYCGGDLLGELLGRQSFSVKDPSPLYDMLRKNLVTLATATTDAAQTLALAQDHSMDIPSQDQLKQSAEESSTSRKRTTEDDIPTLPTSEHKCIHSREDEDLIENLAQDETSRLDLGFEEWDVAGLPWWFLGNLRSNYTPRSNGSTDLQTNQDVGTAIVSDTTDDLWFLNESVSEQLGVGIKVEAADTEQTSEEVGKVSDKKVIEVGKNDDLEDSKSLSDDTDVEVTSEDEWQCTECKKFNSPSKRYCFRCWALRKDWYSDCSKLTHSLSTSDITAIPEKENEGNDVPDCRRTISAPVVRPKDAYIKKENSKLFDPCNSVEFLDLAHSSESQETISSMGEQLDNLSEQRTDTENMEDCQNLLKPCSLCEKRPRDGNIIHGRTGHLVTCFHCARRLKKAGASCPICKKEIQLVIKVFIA
Target sequence (Q00987 whole entry, looked up): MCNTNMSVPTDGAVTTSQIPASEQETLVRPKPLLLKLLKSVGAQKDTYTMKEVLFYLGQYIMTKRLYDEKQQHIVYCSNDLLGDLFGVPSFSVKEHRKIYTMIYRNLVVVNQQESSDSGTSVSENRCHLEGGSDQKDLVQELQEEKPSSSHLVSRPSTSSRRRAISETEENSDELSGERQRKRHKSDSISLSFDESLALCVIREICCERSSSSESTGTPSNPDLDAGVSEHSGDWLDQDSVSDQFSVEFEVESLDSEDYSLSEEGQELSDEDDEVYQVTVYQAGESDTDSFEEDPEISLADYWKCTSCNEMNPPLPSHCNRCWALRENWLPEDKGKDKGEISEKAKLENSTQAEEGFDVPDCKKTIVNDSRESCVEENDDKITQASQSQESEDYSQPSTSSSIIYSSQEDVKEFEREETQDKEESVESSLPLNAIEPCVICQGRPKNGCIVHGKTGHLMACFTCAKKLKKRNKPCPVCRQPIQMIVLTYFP
HIF-2a conf: confirmation of HIF-2a inhibitors. shares compounds with HIF-2a inh. AID 651580. 786-0 RCC cells, HIF-2a luciferase reporter luminescence, overnight. 56% of 1,800 active. inhibition, % at 18.8 µM;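 active = mean inhibition across four replicates of at least 40 percent at the single tested concentration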
HIF-1a cs: HIF-1a inhibition counter-screen for HIF-2a hits. shares compounds with HIF-2a inh. MiaPaCa-2 HIF-1a luciferase reporter, desferoxamine, overnight. inhibition, % at 18.8 µM. 72% of 1,800 active;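 active = mean inhibition of the reporter signal across four replicates at the single tested dose of 50% or more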
Starred values were filed as active, the others as inactive. A selection: hits, their analogues and other compounds. The true share with any hit is near 4%.

CN(C)CCCN(C(=O)CCS(=O)(=O)c1ccccc1)c1nc2cc3c(cc2s1)OCO3 was read as TROY signal inh 55.5*, CF NFkB inh 96.0*, KKLEB tox -10.7, HIF-2a inh 62.5*, Peg3 prom inh 107.2*, TWEAK Fn14 block 68.9*, CF NFkB conf 104.1*, HIF-2a conf 38.1 and HIF-1a cs 101.8*.
`Cc1ccc(C)c(NC(=S)NCCN2CCOCC2)c1` gave TROY signal inh -22.3, CF NFkB inh 5.4, KKLEB tox 6.8, HIF-2a inh 9.1, Peg3 prom inh 15.5 and TWEAK Fn14 block 0.4.
For CC1=CC(C)(C)Nc2ccc(OC(=O)CN3C(=O)c4ccccc4C3=O)cc21 the results were TROY signal inh 32.6, CF NFkB inh 50.9*, KKLEB tox 0.6, HIF-2a inh 87.5*, Peg3 prom inh 102.0*, TWEAK Fn14 block 89.2*, CF NFkB conf -71.5, HIF-2a conf 88.0* and HIF-1a cs 95.9*.
`CC(C)n1ncc2c(C(=O)NCCc3ccc(F)cc3)cc(C3CC3)nc21` gave TROY signal inh 4.4, CF NFkB inh 12.9, KKLEB tox -14.1, HIF-2a inh 13.3, Peg3 prom inh 32.2 and TWEAK Fn14 block -6.3.
For CCOC(=O)N1CCN(C(=O)c2ccc3c(c2)N(Cc2ccc(F)cc2)CCS3)CC1 the results were TROY signal inh 15.7, CF NFkB inh 1.9, KKLEB tox 2.5, HIF-2a inh 20.0, Peg3 prom inh 24.3 and TWEAK Fn14 block 5.9.
`Cn1nnnc1SCC(=O)N1c2ccccc2Sc2ccccc21` gave TROY signal inh 11.4, CF NFkB inh -9.3, KKLEB tox 3.4, HIF-2a inh 13.8, Peg3 prom inh 4.2 and TWEAK Fn14 block -10.9.
Screening COc1ccc(-c2csc3ncnc(Sc4nnnn4C)c23)cc1 returned TROY signal inh 28.6, CF NFkB inh 58.5*, KKLEB tox -22.7, HIF-2a inh 61.7*, Peg3 prom inh 69.0*, TWEAK Fn14 block 56.0*, CF NFkB conf 54.2*, HIF-2a conf 62.4* and HIF-1a cs 103.9*.
Screening Cc1cc(C)nc(NC(=O)CCCC(=O)O)c1 returned TROY signal inh -2.0, CF NFkB inh -9.4, KKLEB tox 0.3, HIF-2a inh 3.5, Peg3 prom inh 14.8 and TWEAK Fn14 block -0.1.
For O=C(N/C(=C/c1ccco1)C(=O)N1CCOCC1)c1ccc([N+](=O)[O-])cc1 the results were TROY signal inh 20.5, CF NFkB inh -3.8, KKLEB tox 2.6, HIF-2a inh 0.9, Peg3 prom inh 4.4 and TWEAK Fn14 block 13.2.
Screening C=C1C(=O)OC2CC1C(O)CC(C)=CCCC(C)=CC(O)CC2C (configuration not stated) returned TROY signal inh 37.2, CF NFkB inh 81.4*, KKLEB tox -40.0, HIF-2a inh 94.3*, Peg3 prom inh 97.8*, TWEAK Fn14 block 92.2*, CF NFkB conf 96.8*, HIF-2a conf 97.5* and HIF-1a cs 106.6*.
CCOC(=O)N1C(=O)[C@@](c2ccc(Cl)cc2)(C(C)C)N1C(=O)OCC was read as TROY signal inh 35.5, CF NFkB inh 69.8*, KKLEB tox -16.1, HIF-2a inh 67.6*, Peg3 prom inh 99.6*, TWEAK Fn14 block 76.3*, CF NFkB conf 34.9, HIF-2a conf 57.8* and HIF-1a cs 85.1*.
Screening CC(=O)Nc1ccc(Nc2nc(-c3sc(NC(C)=O)nc3C)cs2)cc1 returned TROY signal inh 14.4, CF NFkB inh 67.3*, KKLEB tox -13.7, HIF-2a inh 67.8*, Peg3 prom inh 34.0, TWEAK Fn14 block -6.4, CF NFkB conf 87.1*, HIF-2a conf 66.0* and HIF-1a cs 91.0*.
Screening CC(C)(C)C(=O)Cn1ncc(Br)c(Br)c1=O returned TROY signal inh 53.3*, CF NFkB inh 78.3*, KKLEB tox -40.9, HIF-2a inh 94.3*, Peg3 prom inh 97.1*, TWEAK Fn14 block 79.1*, CF NFkB conf 37.7, HIF-2a conf 93.4* and HIF-1a cs 105.2*.
CCc1ccc(Nc2n[n+](-c3ccccc3)c(-c3c(Cl)cccc3Cl)s2)cc1 was read as TROY signal inh 59.4*, CF NFkB inh 52.0*, KKLEB tox -41.5, HIF-2a inh -57.2, Peg3 prom inh 96.5*, TWEAK Fn14 block 51.9*, CF NFkB conf 87.6* and Mdm2-MdmX confirm 101.0*.
For O=C1CCN(Cc2ccccc2)S(=O)(=O)c2c(F)cc(F)cc21 the results were TROY signal inh -10.3, CF NFkB inh 6.7, KKLEB tox 4.9, HIF-2a inh 18.4, Peg3 prom inh 11.7 and TWEAK Fn14 block -10.5.
Screening CN(C)c1ccc(C2C=C(c3ccc(Cl)cc3OC(F)F)Nc3ncnn32)cc1 (configuration not stated) returned TROY signal inh 18.3, CF NFkB inh 12.2, KKLEB tox -20.1, HIF-2a inh 4.9, Peg3 prom inh 16.0 and TWEAK Fn14 block 6.7.
`c1ccc(-c2ccc3ccccc3n2)cc1` gave TROY signal inh -55.7, CF NFkB inh -34.0, KKLEB tox 10.4, HIF-2a inh -235.7, Peg3 prom inh -278.1 and TWEAK Fn14 block -19.4.
`CCSc1nsc(NC(=O)Nc2cccc(OC)c2)n1` gave TROY signal inh 47.3, CF NFkB inh 69.6*, KKLEB tox -7.4, HIF-2a inh -187.3, Peg3 prom inh -79.3, TWEAK Fn14 block 40.0 and CF NFkB conf 53.0*.
CCOC(=O)c1c(C)[nH]c(C(=O)CSc2nnc(-c3ccncc3)n2CC)c1C was read as TROY signal inh 12.9, CF NFkB inh 19.2, KKLEB tox -0.3, HIF-2a inh 21.7, Peg3 prom inh 21.1 and TWEAK Fn14 block 21.9.
`O=S1(=O)CCC(NC(=S)SCCOc2ccccc2)C1` (configuration not stated) gave TROY signal inh -14.7, CF NFkB inh 58.4*, KKLEB tox 3.2, HIF-2a inh 50.1*, Peg3 prom inh -7.0, TWEAK Fn14 block 69.5*, CF NFkB conf 86.0*, HIF-2a conf 48.3* and HIF-1a cs 67.3*.

Source: PubChem
